In assay [1] the target is Thyrotropin receptor (Homo sapiens) (UniProt P16473). As to the kind of experiment: qHTS assay to identify small molecule agonists of the thyroid stimulating hormone receptor (TSHR) signaling pathway (AID 1224843). Further: nearly all actives have a fitted effect of over 45% in size. An outline of the steps: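 Steps: seed 800 TSHR-HEK293 cells per well; add test compound and hold 30 min at ambient temperature; dispense cAMP-d2 then anti-cAMP cryptate; incubate 1 h at ambient; measure fluorescence intensity.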
Chain of Thyrotropin receptor (Homo sapiens) (P16473 whole entry, looked up): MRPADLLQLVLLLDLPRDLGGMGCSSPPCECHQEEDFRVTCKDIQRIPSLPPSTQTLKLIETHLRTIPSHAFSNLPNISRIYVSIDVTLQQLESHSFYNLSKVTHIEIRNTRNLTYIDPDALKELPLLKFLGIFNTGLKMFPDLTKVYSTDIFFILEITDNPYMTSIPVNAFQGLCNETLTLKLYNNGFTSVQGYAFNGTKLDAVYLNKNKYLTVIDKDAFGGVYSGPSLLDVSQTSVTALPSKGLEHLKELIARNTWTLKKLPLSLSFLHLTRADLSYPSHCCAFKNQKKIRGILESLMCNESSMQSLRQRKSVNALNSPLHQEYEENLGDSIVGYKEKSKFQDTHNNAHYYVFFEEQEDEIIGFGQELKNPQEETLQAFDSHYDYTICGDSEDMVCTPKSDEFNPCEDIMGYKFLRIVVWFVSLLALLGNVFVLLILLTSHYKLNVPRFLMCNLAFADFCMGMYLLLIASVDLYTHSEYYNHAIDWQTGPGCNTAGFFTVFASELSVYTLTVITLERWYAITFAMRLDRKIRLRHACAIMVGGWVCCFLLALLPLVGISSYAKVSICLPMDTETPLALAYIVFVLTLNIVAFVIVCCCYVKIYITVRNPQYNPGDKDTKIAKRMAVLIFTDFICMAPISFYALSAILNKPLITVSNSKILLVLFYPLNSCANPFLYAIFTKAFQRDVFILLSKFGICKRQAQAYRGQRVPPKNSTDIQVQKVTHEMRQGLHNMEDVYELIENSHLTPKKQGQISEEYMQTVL

Assay [2] is described as follows: qHTS assay to identify small molecule agonists of the hypoxia (HIF-1) signaling pathway - cell viability counter screen (AID 1224844). Further: nearly all actives have a fitted effect of over 50% in size. Summed up: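 Multiplexed with the HRE beta-lactamase assay, this viability read used CellTiter-Glo luminescence (30 min, RT) on HRE-bla ME-180 cells treated 17 hrs with compounds in 0.5% dialyzed FBS medium.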
Assay [3] in a line: qHTS assay to identify small molecule agonists of H2AX (AID 1224845; active means well fitted activation curve with a large enough effect in the signal ratio in the repeat runs, not every such curve was filed as active; the % refers to the signal ratio). Summed up: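 Wild-type CHO-K1 cells, plated overnight, exposed 3hr at 37C to 15 concentrations (0.76% DMSO final). Lysed, then HTRF anti-pH2AX (S139) cryptate and anti-H2AX-d2 antibodies, 24 hr room temperature; 665/620 nm emission read.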
(qHTS replaces the single test concentration by a dilution series.)

The nature of assay [4]: qHTS assay to identify small molecule agonists of the hypoxia (HIF-1) signaling pathway (AID 1224846; active means well fitted activation curve with a large enough effect in the signal ratio in the repeat runs, not every such curve was filed as active; the % refers to the signal ratio). An outline of the steps:
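Hypoxia-pathway activation was scored as increased beta-lactamase from an HRE-controlled reporter in ME-180 cells; plated at 2,000 cells per well with 0.5% dialyzed FBS, they were exposed 17 hrs to compounds and then given CCF4-AM.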

Assay [5] is described as follows: qHTS assay to identify small molecule antagonists of the estrogen related receptor (ERR) signaling pathway from Tox21 library (AID 1224848; active means well fitted curve in the direction sought with a large enough effect in the repeat runs; an effect the other way counts as inactive or inconclusive; further: nearly all actives have a fitted effect of over 50% in size). An outline of the steps:
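Luminescent reporter read-out (ONE-Glo) from NTP's ERR cell line after 18 h treatment at 37 C with DMSO-dissolved Tox21 compounds; cells pre-plated 6 h beforehand at 2,000 per well.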

A short description of assay [6]: qHTS assay to identify small molecule agonists of the estrogen related receptor (ERR) signaling pathway from Tox21 library (AID 1224849). Further: nearly all actives have a fitted effect of over 15% in size. The conditions noted are these: ERR reporter cell line, ONE-Glo luciferase, 18 h; at 92.4 µM (top of the series) unless noted. Summed up: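 Six hours post-seeding at 37 C/5% CO2, ERR cells receive DMSO-solubilised compounds; after 18 h at 37 C, ONE-Glo reagent is applied and luminescence recorded.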

Assay [7] can be described thus: qHTS RealTime-Glo MT Cell Viability Assay in HepG2 cells - 24 hour (AID 1224867; active means well fitted curve in the direction sought with a large enough effect in the repeat runs; an effect the other way counts as inactive or inconclusive; further: nearly all actives have a fitted effect of over 50% in size). Summed up: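 Real-time, nonlytic viability: 600 HepG2 cells/well mixed with NanoLuc enzyme plus prosubstrate; 5 h settle, compound (DMSO) added by pintool; luminescence monitored over 40 h at 37 C.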
Assay [8] in a line: qHTS RealTime-Glo MT Cell Viability Assay in HEK293 cells - 32 hour (AID 1224868; active means well fitted curve in the direction sought with a large enough effect in the repeat runs; an effect the other way counts as inactive or inconclusive; further: top concentration of the series differs between compounds; nearly all actives have a fitted effect of over 50% in size). An outline of the steps: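 Cells + reagent dispensed (600 cells/well, HEK293) → 5 h at 37 C/5% CO2 → 23 nL compound in DMSO pinned → 40 h at 37 C → luminescence read at 0, 8, 16, 24, 32, 40 h.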
Assay [9] in a line: A CellTox Green Cytotoxicity Assay to monitor cytotoxicity in HEK293 cells - 0 hour (AID 1224869; active means well fitted curve in the direction sought with a large enough effect in the repeat runs; an effect the other way counts as inactive or inconclusive; further: nearly all actives have a fitted effect of over 50% in size). An outline of the steps: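 Seeding of HEK293 cells together with cytotoxicity dye preceded a 5 h incubation at 37 C/5% CO2. Test compounds in DMSO were then added and fluorescence monitored across 40 h.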
The nature of assay [10]: qHTS assay to identify small molecule agonists of H2AX - cell viability counter screen (AID 1224847). Further: top concentration of the series differs between compounds; nearly all actives have a fitted effect of over 30% in size. An outline of the steps: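 Cytotoxicity counter screen in wild-type CHO-K1 cells: a 3 hr compound treatment at 37C across 15 concentrations, followed by CellTiter-Glo luminescence to gauge viable cells.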

Each structure is given as a SMILES string. A number with no mark means an inactive call. Results filed as inconclusive are left out. The source made the active and inactive calls. Unless noted, the call rests on the fitted dose curve.
On the % scale 0 is the no-effect control and ±100 the full control effect.

As to `Cc1nc(-c2ccc(OCC(C)C)c(C#N)c2)sc1C(=O)O`, the result in assay [1], in assay [3], in assay [4] and in [7] was inactive. Also, the Potency entry in assay [2], in assay [5], in [8] and in [9] was “inactive” throughout. For the same compound, the activity change, positive = activation in assay [6] was 18.5% [at 42.5 µM] (active).

For `Cc1ccc(N)cc1[N+](=O)[O-]`, the call in assay [1], in assay [3], in [4] and in [7] was inactive. Also, the Potency entry in [2], in assay [10], in [8] and in assay [9] was “inactive” throughout.

In the case of `O=C(O)c1ccccc1-c1ccc(C(F)(F)F)cc1`, the compound was classed as inactive in assay [1], in assay [3], in assay [4] and in assay [7]. In addition, the Potency result in [2], in assay [10], in assay [8] and in assay [9] was “inactive” throughout.

As to `C[N+](C)(C)CC[N+]1(C)Cc2c(Cl)c(Cl)c(Cl)c(Cl)c2C1`, the compound was classed as inactive in assay [1], in [3] and in assay [4]. The Potency entry in assay [2], in assay [10] and in assay [8] was “inactive” throughout.

For the compound `CCCc1ccc(N)cc1`, the compound was called inactive in [1], in assay [3], in [4] and in [7]. For the same compound, the Potency result in assay [2], in [10], in assay [8] and in assay [9] was “inactive” in each case.

As to `O=C(O)C1CCC1`, the compound was classed as inactive in assay [1], in [3], in assay [4] and in [7]. In addition, the Potency entry in [2], in [10], in assay [8] and in assay [9] was “inactive” in each case.

With `NC(=O)CCCCC1CCSS1` (stereo not given), the outcome in assay [1], in [3], in assay [4] and in [7] was inactive. Moreover, the Potency entry in [2], in assay [10], in [8] and in assay [9] was “inactive” in each case.

Regarding `CCCCCCCCCCCCCCCCCC(=O)OCCCCCCCCCCCCCC(C)C`, the result in assay [1], in assay [3], in assay [4] and in [7] was inactive. Also, the Potency result in assay [2], in [10], in assay [8] and in [9] was “inactive” throughout.

`CC1(C)OC(=O)Nc2ccc(Br)cc21`: the compound was classed as inactive in [1], in [3], in [4] and in [7]. Also, the Potency entry in [2], in [10], in [8] and in [9] was “inactive” throughout.

`CC(C)N1C(=O)c2ccccc2C1=O`: the compound was called inactive in [1], in assay [3], in assay [4] and in [7]. The Potency result in [2], in assay [10], in assay [8] and in assay [9] was “inactive” each time.

In the case of `COC(C(=O)O)c1ccccc1` (stereo not given), the outcome in assay [1], in [3], in assay [4] and in assay [7] was inactive. For the same compound, the Potency entry in assay [2], in assay [10], in assay [8] and in assay [9] was “inactive” in each case.

In the case of `CO[Si](CCCNCCC[Si](OC)(OC)OC)(OC)OC`, the call in assay [1], in assay [3], in [4] and in assay [7] was inactive. Besides, the Potency result in assay [2], in assay [10], in assay [8] and in assay [9] was “inactive” each time.

As to `OCCN1C[C@H](O)[C@@H](O)[C@H](O)[C@H]1CO`, the compound was called inactive in assay [1], in assay [3], in [4] and in assay [7]. Further, the Potency entry in [2], in assay [10], in assay [8] and in assay [9] was “inactive” in each case.

Consider `C=CCSCC1Nc2cc(Cl)c(S(N)(=O)=O)cc2S(=O)(=O)N1` (stereo not given), for which the outcome in assay [1], in assay [3], in [4] and in assay [7] was inactive. Besides, the Potency result in [2], in assay [10], in [8] and in [9] was “inactive” each time.

Turning to `O=[N+]([O-])c1ccc(CCO)cc1`, the result in [1], in [3], in assay [4] and in assay [7] was inactive. Moreover, the Potency result in assay [2], in [10], in [8] and in assay [9] was “inactive” each time.

For `CCCCCOC(=O)Nc1nc(=O)n([C@@H]2O[C@H](C)[C@@H](O)[C@H]2O)cc1F`, the compound was classed as inactive in assay [1], in assay [3], in [4] and in assay [7]. Moreover, the Potency entry in assay [2], in [10] and in assay [9] was “inactive” each time.

For `O=C(O)c1ccc[n+]([O-])c1`, the outcome in assay [1], in assay [3], in [4] and in assay [7] was inactive. Also, the Potency result in assay [2], in [10], in [8] and in assay [9] was “inactive” in each case.

For the compound `CC(C)COC(=O)c1ccccc1O`, the compound was called inactive in [1], in [3], in [4] and in [7]. Further, the Potency result in assay [2], in [10], in assay [8] and in assay [9] was “inactive” in each case.

As to `CCOC(=O)Nc1ccc2c(c1)N(C(=O)CCN1CCOCC1)c1ccccc1S2`, the call in assay [1], in assay [3], in assay [4] and in assay [7] was inactive. In addition, the Potency entry in assay [2], in [10], in [8] and in assay [9] was “inactive” throughout.

Turning to `Cc1cc(C)cc(OCC2CNC(=O)O2)c1` (stereo not given), the compound was called inactive in [1], in assay [3], in [4] and in assay [7]. Moreover, the Potency result in assay [2], in [10], in assay [8] and in [9] was “inactive” throughout.

Turning to `NC(=S)Nc1cccc2ccccc12`, the activation was 1.3% [at 8.39 µM] in [1] and 1.15% [at 7.01 µM] in [4]. Further, the activity change, negative = cytotoxicity in [2] was -3.12% [at 6.97 µM]; in [10], 1.9% [at 14 µM]; in [7], 1.73% [at 6.97 µM]. In addition, the activation (H2AX phosphorylation) in assay [3] is 4.19% [at 14 µM]. Also, the activity change, negative = cytotoxic in assay [8] was 15.6% [at 6.97 µM]. Also, in [9], the cytotoxicity was 0.823% [at 6.97 µM].

For `CC(C)(C)N(CCO)CCO`, the call in assay [1], in assay [3], in assay [4] and in assay [7] was inactive. The Potency entry in assay [2], in assay [10], in [8] and in assay [9] was “inactive” in each case.

As to `CC(C=O)Cc1ccc(C(C)C)cc1` (stereo not given), the call in assay [1], in assay [3], in assay [4] and in [7] was inactive. Further, the Potency result in assay [2], in [10], in assay [8] and in [9] was “inactive” each time.

For the compound `C=C(C)C(=O)NCCC[N+](C)(C)C`, the compound was classed as inactive in assay [1], in [3], in [4] and in assay [7]. The Potency entry in assay [2], in [10], in assay [8] and in assay [9] was “inactive” each time.

For the compound `CCCCNc1ccccc1`, the call in assay [1], in [3], in assay [4] and in assay [7] was inactive. In addition, the Potency entry in assay [2], in assay [10], in assay [8] and in assay [9] was “inactive” each time.

Take `CCn1cc(C(=O)O)c(=O)c2cc(F)c(N3CCN(C)CC3)cc21`: the figures for the activation in assay [1] and in assay [4] were -0.535% [at 19 µM] and -0.496% [at 15.8 µM], respectively. For the same compound, the figures for the activity change, negative = cytotoxicity in assay [2], in assay [10] and in assay [7] were -1.72% [at 15.8 µM], -2.01% [at 31.6 µM] and 0.0471% [at 15.8 µM], respectively. In assay [3], the activation (H2AX phosphorylation) is -0.959% [at 31.6 µM]. In assay [8], the activity change, negative = cytotoxic is 4.88% [at 15.8 µM].

These data come from PubChem BioAssay (Tox21).
